From PubChem BioAssay AID1251 (SRMLSC, 2008)
Hit rate of the full screen: of about 200,000 compounds, about 720 (0.36%) were called active. Cut-off read from the data, not from the text of the source: active = inhibition above about 30%; inactive = the rest, inconclusive results apart. What follows is part of a selection rich in actives, with near analogues and random picks from the rest.

Assay: inhibitors of arbovirus infection in cells – cell-based, full library, 10K replicate subset, primary screen (AID 1251)
[1] = arbovirus infection cell-based antiviral screen, at 10 µM, stronger effect = higher value
[2] = arbovirus infection cell-based antiviral screen; at 10 µM; stronger effect = higher value
[3] = arbovirus infection cell-based antiviral screen; measured here: 10K subset replicate screen; at 10 µM; stronger effect = higher value

## NC(=O)COc1ccc(NC(=O)c2ccccc2-c2ccccc2)cc1
[1]
  inhibition: -1.27% (inactive)

## COCCn1c(SCC(=O)Nc2cc(Cl)ccc2OC)nc2c(c1=O)SC(C)C2 (stereo unspecified)
[2]
  inhibition: 31.7% (active)
[3]
  inhibition: 23%

## CCn1c(SCC(=O)Nc2ccccc2F)nc2c(c1=O)SC(C)C2 (stereo unspecified)
[1]
  inhibition: 13.7% (inactive)

## CC1Cc2nc(SCC(=O)Nc3ccccc3F)n(C)c(=O)c2S1 (stereo unspecified)
[1]
  inhibition: 6.16% (inactive)

## COc1ccc(C)cc1NC(=O)CSc1ccc(Cl)cc1
[1]
  inhibition: 3.07% (inactive)

## CC(=O)Nc1ccc(SCC(=O)Nc2ccccc2Oc2ccccc2)cc1
[1]
  inhibition: -11.3% (inactive)

## O=C(CSc1ccccc1)Nc1cc(Cl)ccc1Oc1ccccc1
[1]
  inhibition: 31.3% (active)

## C=Cn1c(C(=O)O)ccc1-c1ccc(OC)cc1
[1]
  inhibition: -6.55% (inactive)

## CCn1c(-c2cccnc2Cl)nc2cc(C)c(C)cc21
[1]
  inhibition: 9.84% (inactive)

## CCn1cnc2scc(-c3ccc(C)c(C)c3)c2c1=O
[1]
  inhibition: -10.7% (inactive)

## Cc1cc(F)ccc1S(=O)(=O)Nc1ncnc2scc(-c3ccc(F)cc3)c12
[1]
  inhibition: 34.8% (active)

## COc1ccc(-c2csc3ncnc(Oc4ccc5c(C)cc(=O)oc5c4)c23)cc1
[1]
  inhibition: -19% (inactive)

## Cc1cccc(C)c1NC(=O)Nc1ccccc1-n1ccnc1
[1]
  inhibition: 0% (inactive)

## CCN(/N=C/c1ccc(N(C)C)cc1)c1nc2ccccc2[nH]1
[1]
  inhibition: -9.69% (inactive)

## CCNC(=S)NNC(=O)C1CCN(Cc2ccccc2)CC1
[1]
  inhibition: 0.25% (inactive)

## CCN(CCO)C(=S)Nc1cc(C(=O)OC)ccc1C(=O)OC
[1]
  inhibition: -0.56% (inactive)

## CC(=O)Nc1ccc(Sc2ccccc2C(=O)N2CCCC2)cn1
[1]
  inhibition: 12.2% (inactive)

## CN(C)c1nc(-c2cccnc2)nc(-c2ccc(Cl)cc2)c1C#N
[1]
  inhibition: -9.56% (inactive)

## O=C(CCN1CCN(C/C=C/c2ccccc2)CC1)Nc1cccc(F)c1
[1]
  inhibition: -4.37% (inactive)

## CC/C(=N\NC(=S)NC(C)C)c1ccc(OC(F)F)cc1
[1]
  inhibition: 1.93% (inactive)

## CC(Nc1nc(N2CCCC2)nc2ccccc12)c1ccccc1 (stereo unspecified)
[1]
  inhibition: -47.5% (inactive)

## CC(=O)NC(CC(=O)O)c1ccc(F)cc1 (stereo unspecified)
[1]
  inhibition: 4.26% (inactive)

## Cc1ccc(C(CC(=O)O)Nc2nc(N3CCCCC3)nc(N3CCCCC3)n2)cc1 (stereo unspecified)
[1]
  inhibition: 31.3% (active)

## O=[N+]([O-])c1ccc2oc(-c3cccc(O)c3)nc2c1
[1]
  inhibition: 0.35% (inactive)

## COc1ccc(Nc2nc(NCc3ccco3)nc(N/N=C/c3ccccc3Cl)n2)cc1
[1]
  inhibition: -9.8% (inactive)

## CC1CCCC(NC(=O)c2cccc(N3CCCC3=O)c2)C1C (stereo unspecified)
[1]
  inhibition: 15.1% (inactive)

## O=C(Nc1ccc(-c2ccc3nncn3n2)cc1)C1CCCCC1
[1]
  inhibition: 2.96% (inactive)

## CC(CC(=O)O)C(=O)c1ccc(Cl)c([N+](=O)[O-])c1 (stereo unspecified)
[1]
  inhibition: 5.76% (inactive)

## CCO[C@@H]1OC(C(=O)N2CCOCC2)=C[C@H](C)[C@H]1CCCO
[1]
  inhibition: 1.57% (inactive)

## COc1ccc(C(=O)OCC(=O)NC(=O)CCSc2ccccc2)cc1
[1]
  inhibition: -0.73% (inactive)

## Cc1ccccc1Nc1scc(-c2ccc(Br)cc2)[n+]1-c1ccccc1C
[1]
  inhibition: 15.8% (inactive)

## O=C(CC1C(=O)NCCN1Cc1ccc(-c2ccccc2)cc1)NCC1CCOCC1 (stereo unspecified)
[1]
  inhibition: 1.09% (inactive)

## Cc1ccc(CNC(=O)Cn2c(=O)c3sccc3n(Cc3cccc([N+](=O)[O-])c3)c2=O)cc1
[1]
  inhibition: -23.2% (inactive)

## C/C(=N\NC(=O)c1ccc(NS(=O)(=O)c2cccs2)cc1)c1ccc2ccccc2c1
[1]
  inhibition: -27.7% (inactive)

## O=c1[nH]c(SCc2ccccc2)nnc1-c1ccccc1
[1]
  inhibition: 33.1% (active)

## c1ccc(CSc2nnc(-c3ccco3)c(-c3ccco3)n2)cc1
[1]
  inhibition: 13.1% (inactive)

## Cc1ccccc1CSc1nnc(-c2ccccc2)c(=O)[nH]1
[1]
  inhibition: 1.96% (inactive)

## O=C(Cn1cnc([N+](=O)[O-])n1)NCCc1ccccc1
[1]
  inhibition: -2.73% (inactive)

## CC(=O)Oc1ccccc1C(=O)Nc1ncc([N+](=O)[O-])s1
[1]
  inhibition: 31.3% (active)

## O=C(Cc1c(F)cccc1Cl)Nc1ncc([N+](=O)[O-])s1
[1]
  inhibition: 25.4% (inactive)

## O=C(CCc1ccccc1)Nc1ncc([N+](=O)[O-])s1
[1]
  inhibition: 14.4% (inactive)

## Cc1ccc(-c2csc(NNC(=O)c3ccccc3)n2)cc1
[1]
  inhibition: -29.2% (inactive)

## Cc1ccc(-c2csc(NC(=O)c3cccs3)n2)cc1
[1]
  inhibition: 103% (active)

## Cc1nc(-c2ccc(NC(=O)c3cccs3)cc2)cs1
[1]
  inhibition: -9.57% (inactive)

## COc1ccc(OC)c(-c2c(=O)n(OCc3ccccc3Br)c3ccccc3[n+]2[O-])c1
[1]
  inhibition: 6.28% (inactive)

## O=C(COC(=O)c1ccccc1)Nc1ccccc1Sc1ccccc1
[1]
  inhibition: -1.75% (inactive)

## O=c1[nH]c(CN2CCN(S(=O)(=O)c3ccc4c(c3)OCCO4)CC2)nc2sc3c(c12)CCCC3
[1]
  inhibition: 11.3% (inactive)

## CCCCOc1ccc(NC(=O)[C@@H]2CCCN2C(=O)C2CCN(S(=O)(=O)c3ccc(C)cc3)CC2)cc1
[1]
  inhibition: -16.3% (inactive)

## Cc1cc(C)c(C#N)c(N2CCC(C(N)=O)CC2)n1
[1]
  inhibition: 2.87% (inactive)

## CC(NC(=O)C(=O)NN=C1CCC(C(C)(C)C)CC1)c1ccccc1 (stereo unspecified)
[1]
  inhibition: 1.88% (inactive)

## Cc1sc2nc(CC(N)=O)[nH]c(=O)c2c1-c1ccccc1
[1]
  inhibition: 3.01% (inactive)

## Cc1ccsc1C1C(C#N)=C(N)OC2=C1C(=O)CC(C)C2 (stereo unspecified)
[1]
  inhibition: -1.92% (inactive)

## C=CCN1C(=O)C(O)(CC(=O)c2ccccn2)c2ccccc21 (stereo unspecified)
[1]
  inhibition: -2.77% (inactive)

## Cc1ccc(NC(=O)N2CCC(c3nc4c(nnn4Cc4c(F)cccc4Cl)c(=O)[nH]3)CC2)cc1
[1]
  inhibition: -3.45% (inactive)

## Cc1ccc(C)c(Cn2nnc3c(=O)[nH]c(C(=O)Nc4ccc(F)cc4)nc32)c1
[1]
  inhibition: 39.7% (active)

## O=C(Nc1ccc(F)cc1)N1CCCC(c2nc3c(nnn3Cc3ccccc3Cl)c(=O)[nH]2)C1 (stereo unspecified)
[1]
  inhibition: 12.4% (inactive)

## CSCCNCc1cn(-c2ccc(F)cc2F)nc1-c1ccccc1C
[1]
  inhibition: -1.44% (inactive)

## CCOC(=O)Cc1ncccc1C(=O)Nc1ccc(OC(F)(F)F)cc1
[1]
  inhibition: 4.21% (inactive)

## Cc1nn(Cc2ccc(Cl)cc2)c(Cl)c1/C=N/NC(=O)CNc1ccccc1F
[1]
  inhibition: -16.6% (inactive)

## CC(=O)Nc1ccc(NC(=S)NC(=O)c2ccc([N+](=O)[O-])c(C)c2)cc1
[1]
  inhibition: -7.89% (inactive)

## O=C(O)c1ccc2c(c1)C(=O)N(NC(=O)c1ccc(O)cc1)C2=O
[1]
  inhibition: -2.03% (inactive)

## CCC(=O)N1CCN=C1SCc1ccc(F)cc1
[1]
  inhibition: -3.24% (inactive)

## O=C(c1ccco1)N1CCN=C1SCc1cccc(Cl)c1
[2]
  inhibition: 5.96% (inactive)
[3]
  inhibition: 0.055%

## O=C(C1CC1)N1CCN=C1SCc1ccc(Cl)cc1
[1]
  inhibition: 55.7% (active)

## C/C(=N\NC(=O)CCn1nc(C)cc1C)C(C)(C)C
[1]
  inhibition: -5.42% (inactive)

## CCCN(C(=O)CSc1nnnn1C)c1c(N)n(Cc2ccccc2)c(=O)[nH]c1=O
[1]
  inhibition: 21.9% (inactive)

## COc1ccc(C2C=C(c3ccc(Br)cc3)Nc3nc(NS(C)(=O)=O)nn32)cc1 (stereo unspecified)
[1]
  inhibition: 61.9% (active)

## Brc1ccc(C2=CC(c3ccco3)n3ncnc3N2)cc1 (stereo unspecified)
[1]
  inhibition: 12.4% (inactive)

## COc1ccc(C2=CC(c3cccc(OC)c3)n3nnnc3N2)cc1 (stereo unspecified)
[1]
  inhibition: 11.1% (inactive)

## CC1(C)CC(=O)CC2(C1)NCC(c1ccccc1Cl)c1c2[nH]c2ccccc12 (stereo unspecified)
[1]
  inhibition: -27.8% (inactive)

## CCOC(=O)c1csc(NC(=O)Nc2cccc(OC)c2)n1
[1]
  inhibition: 6.16% (inactive)

## COc1cccc(Nc2nnc(SCC(=O)N3CC(C)OC(C)C3)s2)c1 (stereo unspecified)
[1]
  inhibition: 2.66% (inactive)

## COc1cccc(NC(=O)Nc2nnc(N3CCCCC3C)s2)c1 (stereo unspecified)
[2]
  inhibition: 37.5% (active)
[3]
  inhibition: 24.8%

## NC(N)=Nc1nc2ccc(Br)cc2c(=O)[nH]1
[1]
  inhibition: -2.82% (inactive)

## CCOc1ccc(C(=O)Nc2cccc(SC)c2)cc1
[1]
  inhibition: 4.43% (inactive)

## Cc1ccc(C2=C/C(=C\c3cccnc3)C(=O)O2)cc1
[1]
  inhibition: -1.53% (inactive)

## O=C(Nc1ccc2c(c1)CCC2)c1cccc(S(=O)(=O)Nc2ccccc2Cl)c1
[1]
  inhibition: -3.02% (inactive)

## C=CCn1c(SCC(=O)Nc2nc3ccccc3s2)nnc1-c1ccccc1O
[1]
  inhibition: 47.3% (active)

## Cn1nnnc1SCC(=O)Nc1nc2ccccc2s1
[1]
  inhibition: 0.23% (inactive)

## C=CCn1c(SCC(=O)NCc2ccccc2)nnc1-c1cc(Br)ccc1O
[1]
  inhibition: 8.76% (inactive)

## CCOc1c(Cl)cc(/C=N/O)cc1OC
[1]
  inhibition: 11% (inactive)

## CCOC(=O)CN/C=C(\C#N)c1ccc(F)cc1
[1]
  inhibition: -0.71% (inactive)

## CCOc1cc(/C=C(/C#N)c2ccc(Cl)cc2)cc(Cl)c1OCC(=O)O
[1]
  inhibition: 51.7% (active)

## O=c1oc(/C=C/c2ccccc2)nc2ccccc12
[1]
  inhibition: 44.9% (active)

## CCn1c(/C=C/c2ccc([N+](=O)[O-])o2)nc2ccccc2c1=O
[1]
  inhibition: -31.9% (inactive)

## S=c1[nH]nc(/C=C/c2ccccc2)o1
[1]
  inhibition: -0.67% (inactive)

## CC(C)(C)NC(=O)c1cccc(NC(=O)Cc2ccc(Br)cc2)c1
[1]
  inhibition: 17.2% (inactive)

## Cc1ccccc1NC(=S)N(CCCN1CCOCC1)Cc1cccs1
[1]
  inhibition: 7.45% (inactive)

## CCCc1cc(=O)[nH]c(SCc2ccc(C#N)cc2)n1
[1]
  inhibition: 42% (active)

## CCCc1cc(=O)[nH]c(SCc2cc(=O)oc3c(C)c(C)ccc23)n1
[1]
  inhibition: 5.14% (inactive)

## CCCc1cc(=O)[nH]c(SCC(=O)OCc2ccccc2)n1
[1]
  inhibition: 0.37% (inactive)

## CN1CCN(S(=O)(=O)c2cccc(C(=O)O)c2)CC1
[1]
  inhibition: -0.22% (inactive)

## CC(=O)n1cc([C@@H]2C=C(C(=O)N3CCN(Cc4ccc5c(c4)OCO5)CC3)O[C@H](OCc3ccc(CO)cc3)C2)c2ccccc21
[1]
  inhibition: -8.36% (inactive)

## COc1ccc(C)cc1NC(=O)c1ccc(-c2ccc(C(C)=O)cc2)o1
[1]
  inhibition: -5.64% (inactive)

## Cc1cccc(CSc2nnc(NC(=O)CSc3nnc(C)s3)s2)c1
[1]
  inhibition: 31.4% (active)

## Cc1nnc(SCC(=O)NCc2ccccc2)s1
[2]
  inhibition: -3.33% (inactive)
[3]
  inhibition: 3.33%

## Cc1cccc(NC(=O)CSc2nnc(NC(=O)CN3CCOCC3)s2)c1
[1]
  inhibition: 4.51% (inactive)
